Rows were chosen to be rich in hits. Some 2.6% of all compounds tested hit in one or more screens of this group.
PAFAH2 inh: inhibitors of human PAFAH2; Q99487; recombinant PAFAH2, FP-rhodamine activity probe, fluorescence polarization; inhibition, % at 3.39 µM; 340,000 compounds, 0.99% hits; AID 492956;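 active means inhibition above the mean over all tested compounds plus 3 SD, cut at about 30% in these data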;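 further: inhibitors block probe labeling of enzyme so polarization drops; 0% = enzyme with DMSO and 100% = wells lacking PAFAH2 protein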
PAFAH1B3 inh: blocks human PAF acetylhydrolase 1B catalytic subunit 3; Q15102; recombinant PAFAH1B3, FP-rhodamine probe, fluorescence polarization; inhibition, % at 3.39 µM; 340,000 compounds, 0.28% hits;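 active means inhibition above the screen-wide average of all tested compounds plus 3 SD, cut at about 25% in these data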;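 further: 0% = enzyme with DMSO only and 100% = wells lacking PAFAH1B3 protein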
pPAFAH inh: inhibitors of human plasma PAF acetylhydrolase (pPAFAH). inhibition, % at 3.39 µM. 330,000 compounds, 1.5% hits. recombinant pPAFAH, FP-rhodamine probe fluorescence polarization;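 active means inhibition above the mean inhibition across the screen plus 3 SD, cut at about 25% in these data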;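 further: inhibitors block binding of the rhodamine activity-based probe so polarization drops; 0% = enzyme with DMSO and 100% = wells lacking pPAFAH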
PAFAH1B2 FP inh: blocks human PAF acetylhydrolase 1b catalytic subunit 2. recombinant PAFAH1B2, FP-rhodamine activity probe, fluorescence polarization. P68402. 340,000 compounds, 1.2% hits. AID 492953. inhibition, % at 3.39 µM;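 active means inhibition above the mean of all tested compounds plus 3 SD, cut at about 24% in these data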;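 further: 0% = enzyme with DMSO and 100% = wells lacking PAFAH1B2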
PKA-R2B act: activators of human PKA-R2B complex; P22694+P31323; PKA-R2B holoenzyme dissociation, Cy5-IP20 fluorescence polarization; R2B truncated from residue 108, S112A mutant; 0% DMSO only, 100% 113 µM cGMP; AID 504700; 340,000 compounds, 0.079% hits; activation, % at 11.4 µM;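 active means activation above a cutoff set at the mean over all compounds plus 3 SD, cut at about 18% in these data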;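 further: higher means more holoenzyme dissociation and a rise in polarization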
Target sequence (P31323 whole entry, looked up, other chains not shown, the tested form may be a part): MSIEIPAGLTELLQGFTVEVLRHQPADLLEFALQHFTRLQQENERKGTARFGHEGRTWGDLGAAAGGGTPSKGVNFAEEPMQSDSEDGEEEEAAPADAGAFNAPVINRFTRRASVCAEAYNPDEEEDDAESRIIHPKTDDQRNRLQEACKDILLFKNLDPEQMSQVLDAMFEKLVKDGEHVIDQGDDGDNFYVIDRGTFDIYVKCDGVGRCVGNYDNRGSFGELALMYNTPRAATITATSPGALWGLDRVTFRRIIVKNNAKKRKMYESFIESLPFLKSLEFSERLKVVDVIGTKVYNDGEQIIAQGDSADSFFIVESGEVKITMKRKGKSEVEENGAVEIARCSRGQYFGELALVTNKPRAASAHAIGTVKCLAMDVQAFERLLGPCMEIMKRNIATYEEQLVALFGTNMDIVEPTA
PKA-R1A act: activates the PKA-R1A holoenzyme complex | P00514+P68181 | PKA-R1A dissociation, Cy5-IP20 fluorescence polarization; scaled: DMSO 0%, 113 µM cGMP 100% | activation, % at 11.4 µM | 340,000 compounds, 0.083% hits | AID 504707;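 active means percent activation above the mean of all tested compounds plus 3 SD, cut at about 19% in these data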;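 further: higher means more PKAc released from R1A so a rise in polarization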
pPAFAH confirm: confirmation of human plasma PAF acetylhydrolase (pPAFAH) inhibitors; shares compounds with pPAFAH inh; recombinant pPAFAH, FP-Rh probe fluorescence polarization; inhibition, % at 3.39 µM; 2,300 compounds, 72% hits; AID 463230;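 active means mean inhibition of the triplicate above the hit cutoff set for the earlier primary screen, cut at about 25% in these data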;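 further: 0% = enzyme with DMSO and 100% = wells lacking pPAFAH enzyme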
* hit, by the source's call; nt = no result given.

SMILES | PAFAH2 inh | PAFAH1B3 inh | pPAFAH inh | PAFAH1B2 FP inh | PKA-R2B act | PKA-R1A act | pPAFAH confirm
CCOC(=O)c1sc(N(Cc2ccccc2)C(=O)COC(=O)c2ccc(O)cc2)nc1C | -23.5 | -15.4 | -18.1 | -12.3 | 1.2 | -1.9 | nt
Cc1ccc(NS(=O)(=O)c2ccc3c(c2)NC(=O)CCS3)c(Cl)c1 | 8.0 | -1.2 | 6.2 | 3.7 | -13.6 | 3.5 | nt
N#C/C(=C\c1cc(O)c(O)c(O)c1)C(N)=O | 11.7 | 15.4 | 41.8* | 8.5 | 2.4 | -5.4 | 11.4
COc1ccc(C)cc1NC(=O)c1cc(C2CC2)nc2c1c(C)nn2C1CCS(=O)(=O)C1 (configuration not stated) | 2.1 | 6.0 | nt | 3.7 | -1.5 | 2.3 | nt
COc1cc2[nH]c3c(N4CCN(c5ccc(Cl)cc5)CC4)ncnc3c2cc1OC | 1.2 | 38.5* | 61.8* | 12.4 | -5.5 | -1.4 | 53.8*
CCN(CC)CCCNC(=O)C1CCN(C(=O)c2oc3cc4sc(N(C)C)nc4cc3c2C)CC1 | 6.8 | -1.6 | 1.0 | -0.7 | -0.9 | -10.1 | nt
O=c1[nH]c(SCc2ccccc2Cl)nc2c1CCC2 | 14.2 | 4.0 | 15.3 | 8.2 | -1.8 | -0.4 | nt
CC(=O)Nc1ccc(C(=S)NCCCO)cc1 | 2.3 | 7.7 | -2.0 | 0.6 | 0.5 | -9.7 | nt
CC(OC(=O)c1cccc([N+](=O)[O-])c1)C(=O)NCc1ccc2c(c1)OCO2 (configuration not stated) | 0.4 | -2.6 | 10.4 | 11.9 | -3.7 | -11.5 | nt
COc1cc(/C=N/Nc2nc3ccccc3s2)cc([N+](=O)[O-])c1O | 23.7 | 9.3 | 42.5* | 13.7 | 9.1 | -4.8 | 46.9*
O=C(O)Cc1c[nH]c2cccc(O)c12 | 9.4 | 18.6 | 47.3* | 11.6 | 9.1 | 1.9 | 8.5
O=C(O)c1cccc(Cn2c(Cl)c(/C=N/NC(=O)c3ccccc3Cl)sc2=O)c1 | 6.7 | 6.2 | 4.4 | 7.9 | 3.6 | 4.7 | nt
CCN(CC)c1ccc(/C=C(\C#N)C(N)=O)cc1 | 4.2 | 9.1 | nt | 1.9 | -5.1 | -20.9 | nt
COc1cccc(-c2nc(C(=O)NCC3CCCO3)cc3c2[nH]c2ccccc23)c1 (configuration not stated) | -6.2 | 0.8 | 9.7 | 1.1 | -13.2 | -7.6 | nt
Cc1cc(/C=C2/SC(=S)N(c3cccc(Cl)c3)C2=O)c(C)n1-c1cccnc1 | 9.0 | -6.5 | 39.4* | 2.0 | -11.1 | 1.4 | 36.9*
Cc1[nH]c2ccccc2c1/C=N/NC(=O)c1cccc(S(=O)(=O)Nc2cccc(C(F)(F)F)c2)c1 | 12.1 | 43.1* | 39.7* | 34.5* | -8.2 | 3.8 | 40.1*
COc1ccccc1C(=O)NCC(=O)OCC(=O)Nc1ccc2[nH]c(=O)[nH]c2c1 | -5.3 | 3.3 | 39.4* | 2.7 | 1.4 | 0.4 | 0.9
CCOc1ccc2[nH]c3c(N4CCN(c5ccccn5)CC4)ncnc3c2c1 | 12.8 | 3.2 | 44.4* | 9.2 | 3.4 | 4.5 | 12.9
Cc1ccc(NS(=O)(=O)c2ccc(NC(=O)CN(c3cc([N+](=O)[O-])ccc3C)S(C)(=O)=O)cc2)c(C)c1 | -62.3 | -39.4 | 41.8* | -23.7 | 0.5 | -7.8 | 51.1*
C/C(=N\NC(=O)c1ccc(-c2ccccc2)cc1)C1C(=O)c2ccccc2C1=O | 20.1 | 20.2 | 52.7* | 28.6* | -2.2 | 4.3 | 66.6*
C[C@@H]1ON(C)[C@H]2C[C@H]3c4[nH]c5ccccc5c4CCN3C[C@@H]12 | nt | nt | nt | nt | 2.2 | -1.7 | nt
S=C(Nc1ccc(N2CCOCC2)cc1)Nc1ccc2nc(-c3ccco3)c(-c3ccco3)nc2c1 | 7.2 | 14.3 | 42.9* | 3.2 | 13.5 | 3.0 | 17.7
CCOc1ccc(-n2nnnc2-c2nc3ccccc3s2)cc1 | -8.3 | 4.6 | -5.6 | -2.0 | 4.0 | 0.0 | nt
CC(=O)c1c(C)[nH]c(C(=O)OC(C)C(=O)NC2CCCCC2)c1C (configuration not stated) | nt | nt | nt | nt | 4.3 | -8.2 | nt
O=C(Nc1cccc(S(=O)(=O)NC2=NCCC2)c1)c1cc(-c2ccco2)nc2ccccc12 | 4.4 | 7.6 | 43.5* | 0.2 | -8.1 | 2.4 | 21.9

High-throughput results (PubChem)
